From PubChem BioAssay AID1117294 (Broad Institute, 2014) come the findings set out here.

The structures appear in SMILES notation. Unmarked numbers belong to inactive results.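 Rule for the calls: active = Lowers HeLa cell ATP signal, with fitted half-maximal potency at most twice the top tested dose in every run; inconclusive = runs disagree, or fits flat mid-range or poor; inactive = every run inactive, including signal rising.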

This experiment in a line: HeLa cell cytotoxicity, dose response, cytotoxicity control, CellTiter-Glo luminescence, dry powder, set 3 (AID 1117294). The following applies: HeLa viability, ATP luminescence (CellTiter-Glo), 72 h. For orientation: In ATP-based viability assays light output follows the ATP content of the culture.

`COc1ccc(C(=O)O)cc1S(=O)(=O)Nc1cccc(N2CCCCC2)c1C(F)(F)F`: the max activity is 15.2%.

`O=S(=O)(O)c1ccc(N2N=C(c3ccccc3)CC2c2ccccc2)cc1` (stereo not drawn): the max activity (at 0.0015 µM) is -32.4%.

Take `COc1ccc(C(=O)O)cc1S(=O)(=O)Nc1cc(C(F)(F)F)ccc1N1CCOCC1`: the max activity (at 0.003 µM) was -16.9%.

In the case of `COc1ccc(C(=O)O)cc1S(=O)(=O)Nc1cc(C(F)(F)F)ccc1N1CCCCC1`, the max activity by setting is: (at 0.0235 µM) -13.4%; (at 12 µM) -15.9%.

On to `COc1ccc(C(=O)O)cc1S(=O)(=O)Nc1cc(C(F)(F)F)ccc1N(C)C`, for which the max activity (at 6 µM) is -19%.

In the case of `COc1ccc(C(=O)O)cc1S(=O)(=O)N1CCN(c2ccc(C(F)(F)F)cc2N)CC1`, the max activity (at 12 µM) is -20.1%.

`COc1ccc(C(=O)Nc2cccc(C(F)(F)F)c2)cc1S(=O)(=O)O`: the max activity (at 26 µM) is -20.5%.
